Rev-erbA mod: modulates human Rev-erb alpha binding to DNA | Rev-erbα–FITC-DNA binding, fluorescence polarization, 90 min | activity, % at 10 µM | 0.79% of 370,000 active;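 active = activity above about 14%, limit read from the data; passing the limit was not always enough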;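 also: 0% = DMSO wells with 35 nM protein and 100% = DMSO wells with 750 nM protein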
Target sequence (P20393 whole entry, looked up): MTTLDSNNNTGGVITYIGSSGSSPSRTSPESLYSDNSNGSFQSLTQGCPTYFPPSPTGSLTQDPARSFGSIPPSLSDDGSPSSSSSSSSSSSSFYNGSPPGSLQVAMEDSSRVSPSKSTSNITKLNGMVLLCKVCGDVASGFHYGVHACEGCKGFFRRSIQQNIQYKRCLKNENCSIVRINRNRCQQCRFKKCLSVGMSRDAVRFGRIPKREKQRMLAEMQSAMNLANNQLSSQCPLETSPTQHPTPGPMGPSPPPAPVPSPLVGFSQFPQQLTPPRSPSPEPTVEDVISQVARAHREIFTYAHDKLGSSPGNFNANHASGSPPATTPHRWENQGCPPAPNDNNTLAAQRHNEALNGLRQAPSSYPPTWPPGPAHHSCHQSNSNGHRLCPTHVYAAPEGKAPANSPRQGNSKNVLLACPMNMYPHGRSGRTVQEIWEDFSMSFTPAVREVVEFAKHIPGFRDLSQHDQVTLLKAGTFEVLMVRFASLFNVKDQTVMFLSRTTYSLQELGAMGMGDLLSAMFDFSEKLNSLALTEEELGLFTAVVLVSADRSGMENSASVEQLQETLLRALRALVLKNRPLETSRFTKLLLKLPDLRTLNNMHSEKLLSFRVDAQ
EP2 modulator: modulates human prostaglandin E2 receptor EP2 signaling | P43116 | EP2-expressing cells, cAMP HTRF FRET, PGE2 co-stimulation | induction, % at 25 µM | 0.83% of 260,000 active | AID 940;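 active = compounds whose cAMP rise, as percent of the full-agonist control response, exceeds 60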;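 also: rat C6 glioma line stably carrying human EP2 under a CMV promoter; the protocol text gives 20 µM as final concentration; 100% = response of wells given 1 µM PGE2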
SKN-1 block: C. elegans SKN-1 inhibition. C. elegans VP596 Pgst-4::GFP/RFP ratio, acrylamide-induced, 24 h. 0.49% of 360,000 active. inhibition, % at 21.8 µM;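 active = interference check ratio from 0.5 to 1.5 plus GFP to RFP signal ratio inhibition reaching or exceeding a fixed threshold, cut at about 30% in these data, passing the limit was not always enough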
PG9 binder: binds the HIV-1 gp120 antibody PG9; 0.43% of 360,000 active; TR-FRET gp120-PG9 antibody binding; AID 624416; inhibition, % at 6.7 µM; in the data active = inhibition above about 8.5%
PGE2 EP2 inh: inhibitors of human EP2 prostaglandin E2 receptor | inhibition, % at 25 µM | P43116 | AID 1422 | 0.52% of 260,000 active | C6 glioma cells expressing human EP2, cAMP TR-FRET; cells stimulated with saturating PGE2;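 active = percent inhibition above 40 after rounding to a whole number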;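 also: rat C6 glioma host cells with rolipram phosphodiesterase inhibitor present; the protocol text gives 20 µM as final concentration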
RAM inhibit: blocks the yeast RAM network. S. cerevisiae dse1pr::URA3 reporter, 5-FOA growth OD615, 2 d; analog-sensitive cbk1-as2 kinase mutant strain. 1.8% of 190,000 active. AID 868. inhibition, % at 50 µM;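 active = inhibition above a set limit, 3 SD over mean compound inhibition, cut at about 8.4% in these data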;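 also: 0% = DMSO-only wells with no growth and 100% = 10 µM 1-NA-PP1 full growth; inhibition rescues growth on 5-FOA so higher OD means more RAM inhibition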
EP2 cAMP induct: EP2 receptor cAMP induction, counter-screens negative; AID 1080; 47% of 1,300 active; shares compounds with EP2 modulator; calls only at 20 µM (by protocol); C6 glioma EP2 cells, cAMP HTRF induction; plus low (about EC15) PGE2 agonist;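 active = cAMP induction above 50% in the main assay while under 30% in all four parallel counter assays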;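 also: rat C6 glioma cells stably expressing human EP2 receptor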
An asterisk follows results filed as active; i = inactive; . = not tested or not shown; + = active, no number; ! = a repeat was not active. An excerpt weighted towards active compounds, which were near 2.9% of everything screened.

SMILES	Rev-erbA mod	EP2 modulator	SKN-1 block	PG9 binder	PGE2 EP2 inh	RAM inhibit	EP2 cAMP induct
Cc1cc(C(F)(F)F)c(C#N)c(N2CCOCC2)n1	-3	19	6	0	8	0	.
COc1ccc(N(Cc2cc3cccc(C)c3[nH]c2=O)S(=O)(=O)c2ccc(OC)cc2)cc1	8	.	0	-1	.	.	.
CCOC(=O)C1=C(C)OC(N)=C(C#N)C1c1cc(C)sc1C (stereo not drawn)	2	53	3	-1	-2	0	i
CCOC(=O)c1c(/N=C/C2C(=O)CC(C)(C)CC2=O)sc2c1CCCC2	-2	34	-6	-3	5	4	.
CSc1nc(Oc2ccccc2)c2sccc2n1	4	66*	-6	2	6	0	+
c1ccc(CCc2cccnc2)nc1	.	74*	.	.	12	.	i
CCCCCOC(=O)c1[nH]c2c(c1C)C(=O)C(C(=O)OC)C(C)C2 (stereo not drawn)	-3	91*	11	2	12	5	+
CCOC(=O)C1=NNC2(CC(=O)N(c3cccc(C)c3)C2=O)C1 (stereo not drawn)	3	-10	-11	1	7	.	.
CCOc1cccc(C2C(C(=O)c3ccco3)=C(O)C(=O)N2CCN(C)C)c1 (stereo not drawn)	.	7	.	.	11	.	.
CCOC(=O)c1c(NC(=O)c2ccco2)sc2c1CCCCC2	6	79*	17	1	19	5	+
O=C(c1cscn1)N1C2CCC1CC(O)(c1ccco1)C2 (stereo not drawn)	.	8	.	.	.	.	.
CCOC(=O)CSc1ccc2ccccc2n1	-1	42	-13	2	9	0	.
CC1CN(C(=O)COC(=O)c2ccc(O)cc2)CC(C)O1 (stereo not drawn)	1	.	-15	-3	.	.	.
CCc1cc(-c2[nH]ncc2-c2ccc3c(c2)OCO3)c(O)cc1O	5	28	9	1	.	0	i
O=C(Nc1ccccc1)C1=C[C@H](c2coc3ccccc3c2=O)C[C@H](OCc2ccc(CO)cc2)O1	-3	-41	6	0	8	5	.
COC(=O)c1sccc1NC(=O)C1CC1	5	2	4	0	12	.	.
CC1(C)Cc2c(C#N)c(N3CCN(C(=O)c4ccccc4)CC3)nc(Cc3ccccc3)c2CO1	7	40	20	0	9	0	.
COc1ccc(-c2c3c([nH]c(=S)c2C#N)CCC3)cc1	1	77*	-30	6	18	1	i
Cc1ccccc1/C=C/c1cc[n+](C)cc1	-4	9	16	0	8	0	.
N#CCSc1nc2c(c(C3CC=CCC3)c1C#N)CCC2 (stereo not drawn)	-7	78*	-25	-2	5	4	+
CC1=C(/C=C/C(C)=C/C=C/C(C)=C/C(=O)O)C(C)(C)CCC1	-7	62*!	-1	-2	14	1	+
CCn1c(SCC(=O)O)nc2sc3c(c2c1=O)CCC3	-17	16	11	1	21	1	.
O=C(c1ccccc1)C1CN(Cc2ccccc2)CCC1(O)c1ccccc1 (stereo not drawn)	4	76*	-7	2	7	2	i
S=C(NCCN(C1CCCCC1)C1CCCC1)Nc1cccc(Cl)c1	3	.	-12	2	.	.	.
O=C(c1ccccc1)N1N=C(c2ccccc2)CC1c1ccccc1O (stereo not drawn)	2	85*	-5	-1	6	6	+
SMILES	Rev-erbA mod	EP2 modulator	SKN-1 block	PG9 binder	PGE2 EP2 inh	RAM inhibit	EP2 cAMP induct
O=C(c1ccc2c(c1)OCO2)N(Cc1cccs1)C1(C(=O)NC2CCCCC2)CCCCC1	9	71*	16	1	4	3	i
O=C(NCc1ccco1)c1ccc(=O)[nH]n1	-2	67*	1	0	13	1	i
O=C(Cc1c(F)cccc1Cl)Nc1ccccc1N1CCCCC1	7	75*	4	0	5	0	+
COc1cc(S(=O)(=O)N2CC(C)OC(C)C2)c(OC)cc1Cl (stereo not drawn)	.	3	.	.	8	.	.
CC(C)c1ncc(CNC2(c3ccc(Cl)cc3)CC2)cn1	.	-25	.	.	7	.	.
CCc1nnc2n1N=C(c1ccc(-c3cc(Cl)ccc3Cl)o1)CS2	10	68*	30	-1	1	5	+
O=C(CN1C(=O)CSC1=O)Nc1cccc(Cl)c1Cl	.	-32	.	.	8	.	.
COc1ccc(C2C(C(=O)Nc3ccccc3OC)=C(C)NC3=C2C(=O)CCC3)c(OC)c1 (stereo not drawn)	.	1	.	.	8	.	.
CCc1ccc(NC(=O)CNC(=O)c2nn(-c3ccc(OC)cc3)c(=O)c3ccccc23)cc1	18	.	7	3	.	.	.
O=C(C(c1ccccc1)c1ccccc1)N1CCCc2ccccc21	2	78*	-13	1	17	7	+
CCOC(=O)c1cc(CC)sc1NC(=O)c1ccc2c(c1)OCCO2	8	69*	14	-2	11	6	+
CC1(C)Cc2ccccc2-c2c1c(=O)n(Cc1ccccc1)c1nnnn21	1	56	2	-1	13	2	.
CCOP(=O)(c1ccccc1)c1nc(-c2ccccc2C)oc1N1CCCCC1 (stereo not drawn)	-3	70*	.	0	5	1	+
COc1ccc(CCN(Cc2nc(-c3ccccc3)no2)Cc2nc(-c3ccccc3)no2)cc1OC	2	50	11	-2	11	9.0*	i
Cn1c(C(=O)N2CCCc3ccccc32)cc2sccc21	-3	66*	7	1	9	1	+
Cc1ccc(S(=O)(=O)N2c3ccccc3OCC2C(C)(C)C)cc1 (stereo not drawn)	1	88*	18	-2	5	5	+
COP(=O)(OC)c1nc(-c2ccccc2)oc1NCc1ccccc1	-3	44	7	-3	4	0	.
OC(CN1CCC2(CC1)CC(O)c1cc(F)ccc1O2)c1ccc(F)c(F)c1 (stereo not drawn)	.	-83	.	.	0	.	.
CC1(C(=O)Nc2cnc3ccccc3c2)CCN1C(=O)C/C=C/c1ccccc1 (stereo not drawn)	0	.	4	1	.	.	.
Cc1cc(C)c2nc(N3CCCN(C(=O)c4ccco4)CC3)c(C#N)cc2c1	1	70*	6	2	7	4	+
CC(C)N(CCNC(=O)c1oc(=O)c2ccccc2c1-c1ccccc1)Cc1ccco1	0	69*	2	-2	10	2	i
COc1cc(CC(=O)N2CCC(C(=O)c3cccnc3)CC2)cc(OC)c1OC	.	-7	.	.	8	.	.
COc1ccc(-c2cc(-c3ccccc3)nc(N3CCCC3)n2)cc1OC	9	64*	8	5	5	3	i
Cc1cccc(CSc2ncnc3ccccc23)c1	15	71*	4	0	7	1	i
N#CN=C1SCCS1	-1	66*	8	-3	13	2	i

High-throughput results from PubChem BioAssay.
